For 18 molecules, composite z-score and z-score results are on record in PubChem BioAssay.

The subject of assay [1] is Human papillomavirus type 1a protein E7 (residues 44-93). Kind of assay: small molecules binding HPV E7 44-93 – biochemical, small-molecule microarray, residues 44-93, 635 nm fluorescence, primary screen (AID 1108).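 Further: E7 fragment applied at 1 µg/mL in TBST for 1 h at 4 C; score combines spot fluorescence with its signal to noise ratio.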 Particulars: fluorescence 635 nm, higher = more signal.
Assay [2] in a line: hepatitis C replication reporter changes, two-sided – Huh7 cells, luciferase reporter, HCV replication inhibitor project, primary screen (AID 1109).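 Further: huh7 hepatoma cells harbouring a luciferase neomycin HCV replicon reporter; luciferase luminescence as measure of HCV replicon replication; test concentration not given here.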 Particulars: Huh7 HCV replicon luciferase reporter, 48 h; higher = more signal. In general terms: In a reporter assay the amount or activity of a reporter protein is the signal.
The target of assay [3] is Left-right determination factor 2 (Homo sapiens) (UniProt O00292). Kind of assay: small molecules binding LEFTY2 protein – biochemical, small-molecule microarray, 635 nm fluorescence scan, primary screen (AID 1110). Particulars: higher = more signal.
Left-right determination factor 2 (Homo sapiens), sequence (O00292 whole entry, looked up): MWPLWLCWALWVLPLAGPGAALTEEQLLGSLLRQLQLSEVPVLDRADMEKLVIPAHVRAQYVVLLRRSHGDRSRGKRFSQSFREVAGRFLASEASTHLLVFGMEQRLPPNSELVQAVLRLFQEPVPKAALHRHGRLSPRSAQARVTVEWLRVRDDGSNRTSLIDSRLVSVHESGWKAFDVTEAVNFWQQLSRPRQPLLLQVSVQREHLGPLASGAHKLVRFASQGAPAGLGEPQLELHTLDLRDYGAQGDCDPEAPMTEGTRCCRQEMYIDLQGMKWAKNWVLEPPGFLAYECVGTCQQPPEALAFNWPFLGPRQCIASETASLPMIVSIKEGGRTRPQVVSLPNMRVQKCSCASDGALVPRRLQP
The target of assay [4] is Calmodulin-1 (Homo sapiens) (UniProt P0DP23). Kind of assay: small molecules binding calmodulin-1 with EGTA – biochemical, small-molecule microarray, Cy5-labelled CALM1, profiling panel (AID 1111).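 Further: labelled calmodulin applied in Tris saline Tween buffer holding calcium plus EGTA and DTT.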 Particulars: Cy5-CALM1 binding fluorescence, higher = more signal.
Assay [5] shares this target. Kind of assay: small molecules binding Ca-loaded calmodulin-1 – biochemical, small-molecule microarray, Cy5-labelled CALM1, plus calcium, artefact control for SMM control-protein annotation, profiling panel (AID 1112).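 Further: score merges spot fluorescence with signal to noise from triplicate slides.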 Particulars: Cy5-CALM1 binding fluorescence, higher = more signal.
Assay [6] in a line: probe aWnt5a binding to arrayed compounds – biochemical, biotinylated probe, 635/667 nm fluorescence, primary screen (AID 1113).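 Further: score merges 667 nm fluorescence intensity with signal-to-noise per printed feature.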 Particulars: small-molecule microarray, higher = more signal.
Assay [7] is described as follows: probe aShh binding to arrayed compounds – biochemical, biotinylated probe, 635/667 nm fluorescence, primary screen (AID 1114).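 Further: probe is biotin-labelled aShh protein from a stem cell growth factor screen; measures binding of labelled protein to compounds printed on the slide; score merges feature fluorescence at 667 nm with signal-to-noise.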 The following applies: small-molecule microarray, higher = more signal.
Assay [8] is described as follows: probe aNog binding to arrayed compounds – biochemical, biotinylated probe, 635/667 nm fluorescence, primary screen (AID 1115).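 Further: probe is biotinylated aNog protein used at 0.15 µg/mL for 1 h at 4 C; z-score combines 667 nm fluorescence of each spot with its signal to noise.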 The following applies: small-molecule microarray, higher = more signal.
Assay [9] has as its target Torsin-1A-interacting protein 1 (Homo sapiens) (UniProt Q5JTV8). Kind of assay: compound microarray binding of lysate hLAP1 – cell lysate, small-molecule microarray, COS7 lysate, 635/667 nm fluorescence, primary screen (AID 1116). The following applies: 635 nm fluorescence, higher = more signal.
The target of assay [10] is Alpha-bungarotoxin (Bungarus multicinctus) (UniProt P60615). Kind of assay: compounds binding labelled alpha-BTX control protein – biochemical, small-molecule microarray, Alexa647 label, 635/667 nm fluorescence, artefact control for SMM control protein annotation, profiling panel (AID 1117). Particulars: alpha-BTX-A647 binding fluorescence, higher = more signal.
Alpha-bungarotoxin (Bungarus multicinctus), sequence (P60615 whole entry, looked up): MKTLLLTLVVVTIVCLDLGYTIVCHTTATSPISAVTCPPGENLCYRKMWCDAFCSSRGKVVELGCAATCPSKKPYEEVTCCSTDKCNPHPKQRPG

The structures appear in SMILES notation.

Torsin-1A-interacting protein 1 (Homo sapiens), sequence (Q5JTV8 whole entry, looked up): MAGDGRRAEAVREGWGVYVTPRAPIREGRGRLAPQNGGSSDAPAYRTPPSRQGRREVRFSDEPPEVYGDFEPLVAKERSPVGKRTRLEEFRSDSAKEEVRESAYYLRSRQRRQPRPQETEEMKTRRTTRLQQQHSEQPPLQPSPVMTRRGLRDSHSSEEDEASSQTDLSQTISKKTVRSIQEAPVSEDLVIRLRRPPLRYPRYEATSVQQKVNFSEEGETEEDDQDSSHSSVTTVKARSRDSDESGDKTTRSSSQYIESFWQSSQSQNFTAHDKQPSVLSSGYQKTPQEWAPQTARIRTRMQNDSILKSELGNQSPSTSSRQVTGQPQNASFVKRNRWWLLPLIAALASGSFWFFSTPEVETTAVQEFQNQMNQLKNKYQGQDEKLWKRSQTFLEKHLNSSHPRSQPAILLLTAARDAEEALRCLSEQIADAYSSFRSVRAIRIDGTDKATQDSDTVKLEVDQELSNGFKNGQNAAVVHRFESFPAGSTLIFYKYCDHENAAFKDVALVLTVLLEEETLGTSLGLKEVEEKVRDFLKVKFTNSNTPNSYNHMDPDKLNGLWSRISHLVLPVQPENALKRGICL

As for `[N-]=[N+]=NCc1ccccc1[C@H]1OC(c2ccc(OCCCO)cc2)=N[C@@]1(Cc1ccccc1N=[N+]=[N-])C(=O)NCC(O)CO` (stereo not given in full), the composite z-score in assay [1] is 1.46; in assay [3] it was -0.591; in assay [4], 1.33; in [5], 0.734; in assay [6], 0.112; in assay [7] it was 0.28. Further, the composite z-score in assay [8] was found to be 1.63; in assay [9] it was 1.48; in assay [10], 1.08. In assay [2], this molecule yielded a z-score of -1.75.

For `CC(C)[Si]1(C(C)C)OCc2cc(-c3ccc(-c4ccc(Cl)c(Cl)c4)o3)nc(-c3ccccc3)c21`, the composite z-score in assay [1] was -0.922; in assay [3], -1.59; in assay [4], -0.856; in assay [5], -0.341; in assay [6] it was -0.16; in assay [7], 0.0121. Moreover, the composite z-score in assay [8] is -0.418; in assay [9], -1.16; in assay [10], -0.597. This molecule also displayed a z-score in assay [2] of -1.16.

On to `CC(CO)N1C(=O)[C@@H]2[C@H]3C(=O)OCC=C[C@H]3OC23C=CCN(Cn2nnc4ccccc42)C(=O)[C@@H]13` (stereo not given in full), for which the composite z-score is -0.931 in assay [1]; -1.4 in assay [3]; -0.196 in [4]; 0.0507 in [5]; -0.13 in assay [6]; -0.117 in assay [7]. Besides, the results for the composite z-score in assay [8], in assay [9] and in assay [10] were 0.0517, -0.607 and -0.975, respectively. In [2], this molecule came in with a z-score of 0.0368.

With `CCCC=C(CCC)[C@@H](NS(=O)(=O)c1ccc(C(F)(F)F)cc1)c1ccccc1`, the composite z-score in [1] is 0.608; in [3] it was -0.318; in [4], 0.641; in [5] it was 0.951; in assay [6] it was 0.0853; in [7], -0.106. Also, the composite z-score in assay [8] is 0.711; in assay [9], -0.127; in assay [10], 0.261. In assay [2], this molecule had a z-score of -0.0015.

As for `CCOC(=O)C[C@H]1[C@H](OC(=O)c2cc3ccccc3oc2=O)[C@@H](NC(=O)c2ccccc2)c2cc(OCCCO)ccc2N1C(=O)c1ccccc1`, the composite z-score in assay [1] is 0.119; in assay [3], 0.535; in [4], -0.0848; in [5], -0.782; in assay [6], -0.0718; in [7], 0.0121. The values for the composite z-score in assay [8], in assay [9] and in assay [10] were -0.108, 0.203 and 0.139, respectively. Moreover, in [2], the z-score is -0.148.

Take `CC(C)C[C@@H]1NC(=O)[C@@H]2C[C@H](C(=O)NCCCCCCN)[C@H](c3cccc(OCCO)c3)N2C1=O`: the composite z-score in assay [1] was 1.46; in [3], 0.281; in assay [4], 0.861; in assay [5], -0.0534; in [6], -0.0461; in assay [7] it was -0.349. Moreover, the composite z-score was -0.346 in assay [8], 1.13 in [9] and 1.67 in assay [10]. The z-score in assay [2] is -0.125.

Consider `COc1ccc([Si](C)(C)[C@@H]2[C@@H](CCO)O[C@]3(C(=O)N(Cc4ccccc4)c4ccc(NC(=O)[C@H](C)O)cc43)[C@H]2C)cc1`, for which the composite z-score is 1.35 in assay [1]; 0.387 in [3]; 1.46 in assay [4]; -0.153 in assay [5]; 0.0559 in assay [6]; -0.0738 in assay [7]. The composite z-score in assay [8] was -0.0428; in [9], 1.5; in assay [10], 0.484. The molecule also registered a z-score in assay [2] of -5.08.

Regarding `CCOC(=O)C[C@H]1[C@H](OC(=O)c2ccccc2-c2ccccc2)[C@@H](NC(=O)c2ccc3ccccc3c2)c2cc(OCCCO)ccc2N1C(=O)c1ccccc1`, the composite z-score in [1] was 0.461; in assay [3] it was 0.596; in assay [4] it was -0.09; in [5], -0.332; in assay [6], -0.0981; in assay [7], -0.291. For the same molecule, the composite z-score in assay [8] came out at 0.0043; in assay [9], 0.228; in [10], 0.789. In addition, the z-score in [2] was -1.27.

Regarding `COC(=O)[C@@]1(Cc2ccc(OC)cc2)[C@H]2c3cc(C(=O)N(C)C)n(Cc4ccc(OC(F)(F)F)cc4)c3C[C@H]2CN1C(=O)c1ccccc1`, the composite z-score in [1] is 0.38; in [3], -0.0954; in assay [4], 0.417; in assay [5], 0.267; in [6], -0.0807; in [7], 0.337. For the same molecule, the figures for the composite z-score in [8], in assay [9] and in assay [10] were 0.196, 1.58 and -0.114, respectively. The same molecule came in with a z-score in assay [2] of -3.63.

With `CC[C@@H]1C=C(C(=O)O)[C@H](c2ccccc2)N1S(=O)(=O)c1ccc(C)cc1`, the composite z-score in assay [1] is 0.807; in assay [3], 0.0801; in assay [4], 1.6; in assay [5] it was 1.03; in assay [6], -0.113; in assay [7] it was 0.162. Further, the composite z-score in [8] was -0.398; in assay [9] it was 0.599; in [10], 1.39. This molecule yielded a z-score in assay [2] of -1.33.

As to `CC(C)c1ccc(NN2C(C(O)c3ccc(C#N)cc3)C=CC3C(=O)N(c4ccccc4)C(=O)C32)cc1` (stereo not given), the composite z-score in assay [1] is 1.44; in assay [3], -0.109; in [4], 2.28; in assay [5] it was 1.01; in assay [6], -0.0405; in [7], 0.19. Further, the composite z-score amounted to 1.97 in [8], 1.35 in assay [9] and 1.85 in assay [10]. The molecule further yielded a z-score in assay [2] of -0.882.

`CCCNC(=O)[C@@]1(C)c2ccccc2C(=O)N(c2ccc(C)cn2)[C@H]1c1ccc(CO)cc1`: the composite z-score in [1] was -0.846; in [3], 0.384; in [4] it was -0.474; in assay [5], -0.524; in assay [6], -0.124; in assay [7], -0.291. The composite z-score in assay [8] is 0.0373; in [9], 0.311; in assay [10], -0.163. This molecule displayed a z-score in assay [2] of 0.155.

On to `CN(C)C(=O)[C@@]1(Cc2ccccc2CN=[N+]=[N-])N=C(c2ccc(OCCCO)cc2)O[C@H]1c1ccccc1N=[N+]=[N-]`, for which the composite z-score was 1.45 in [1]; -0.553 in assay [3]; 1.73 in assay [4]; 1.11 in [5]; -0.191 in [6]; -0.138 in assay [7]. Further, the composite z-score in [8] turned out to be 1.84; in assay [9] it was 2.26; in assay [10] it was 1.93. In assay [2], the z-score was -2.99.

Consider `Cc1ccc(S[C@]2(C(=O)NCC(F)(F)F)CC(=O)N(Cc3cc(C(F)(F)F)cc(C(F)(F)F)c3)[C@@H]2c2ccc(CO)cc2)cc1`, for which the composite z-score in assay [1] is -0.109; in assay [3], -0.968; in assay [4], -0.392; in assay [5] it was 0.159; in assay [6] it was -0.25; in assay [7], -0.356. The results for the composite z-score in assay [8], in assay [9] and in assay [10] were 0.162, -0.851 and -0.633, respectively. This molecule also came in with a z-score in [2] of -0.099.

For `CC1CC/C=C\[C@H]2OC34C=CCN(Cc5ccccc5)C(=O)[C@H]3N(C(CO)C(C)C)C(=O)[C@@H]4C2C(=O)O1` (stereo not given in full), the composite z-score is -0.376 in assay [1]; -0.369 in assay [3]; -0.862 in [4]; -0.528 in assay [5]; -0.176 in [6]; -0.0709 in assay [7]. Further, the composite z-score in assay [8] is -0.12; in assay [9], 0.344; in assay [10] it was -0.677. Moreover, in assay [2], the z-score is -0.386.

Turning to `CC(C)C(CO)N1C(=O)[C@@H]2C3C(=O)OCCC/C=C\[C@H]3OC23C=CCN(Cn2nnc4ccccc42)C(=O)[C@@H]13` (stereo not given in full), the composite z-score in assay [1] was 1.32; in assay [3], -0.874; in assay [4], -0.42; in assay [5] it was 0.0878; in assay [6], -0.202; in assay [7], -0.229. The composite z-score is 0.407 in assay [8], 1.92 in assay [9] and -1.15 in assay [10]. The molecule also registered a z-score in assay [2] of 0.236.

With `CCOC(=O)C[C@H]1[C@H](OC(=O)c2cc3ccccc3oc2=O)[C@@H](NC(=O)CC(C)C)c2cc(OCCCO)ccc2N1C(=O)c1ccc2ccccc2n1`, the composite z-score in assay [1] was 1.05; in [3] it was 0.643; in assay [4] it was -0.134; in assay [5], -0.35; in [6], -0.152; in assay [7], -0.154. Also, the composite z-score was -0.143 in assay [8], 0.0785 in [9] and 0.643 in assay [10]. Besides, the z-score in assay [2] was -0.359.

On to `CCCCC=C[C@@H](NC(=O)OCc1ccccc1Cl)c1ccccc1`, for which the composite z-score came out at 1.4 in assay [1]; 0.39 in assay [3]; 1.35 in [4]; 1 in [5]; 1.08 in [6]; 1.97 in assay [7]. Besides, the results for the composite z-score in assay [8], in assay [9] and in assay [10] were 3.06, 0.28 and 0.922, respectively. In assay [2], this molecule gave a z-score of -0.0468.
